Reference: PubChem BioAssay (NCI)
About 83,000 compounds went through this panel and 20% of them were active in at least one assay; those are over-represented in the sample as a whole.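 Percent growth is the endpoint: 0 to 100 indicates growth inhibition (40 means 60% inhibition), 0 means no net growth, and negative values indicate cell death.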 Values without a mark were called inactive. Activity calls are given as the source filed them. Rule for the calls: active = growth percent below 10; inactive = the rest.

Key:
Assay in all cases: NCI-60 one-dose screen, 48 h (100 = growth as untreated, 0 = no growth, -100 = all killed)
Settings in all cases: 10 µM unless noted
[1] = tested on: T-47D breast
[2] = tested on: BT-549 breast
[3] = tested on: MDA-MB-435 melanoma
[4] = tested on: SW-620 colon
[5] = tested on: MCF7 breast
[6] = tested on: HCT-116 colon
[7] = tested on: HCC-2998 colon
[8] = tested on: KM12 colon

SMILES | growth [1] | growth [2] | growth [3] | growth [4] | growth [5] | growth [6] | growth [7] | growth [8]
O=C1CCC(NC(=S)Nc2ccccc2)N1 (centres undefined) | 103% | 114% | 109% | 107% | 97.3% | 97.6% | 98.7% | 98%
COc1ccc(-c2c(-c3ccccc3)noc2N)cc1OC | 99.6% | 105% | 91% | 118% | 91.2% | 100% | 110% | 94.7%
CCOC(=O)C1CC(=O)c2cc(OC)c(OC)cc2C1 (centres undefined) | 115% | 123% | 114% | 111% | 95.7% | 95.5% | 101% | 103%
Fc1ccccc1CSc1ncnc2nc[nH]c12 | 97.7% | 137% | 109% | 96% | 96.9% | 97.6% | 111% | 112%
O=C(O)c1ccc[n+](CC(=O)N2CCN(c3cc4c(cc3F)c(=O)c(C(=O)O)cn4C3CC3)CC2)c1 | 85.9% | 75.1% | 67.4% | -3.29% (active) | 50.9% | 23.9% | 111% | 92.2%
C=C(C)[C@@H]1CC[C@]2(C=O)CC[C@]3(C)[C@H](CC[C@@H]4[C@@]5(C)CCCNC(C)(C)[C@@H]5CC[C@]43C)[C@@H]12 | 57.8% | 88.7% | 66.6% | -31.4% (active) | 30% | 25.4% | 41.6% | 58.6%
Nc1nnc(C(=O)c2cnc3n(c2=O)CCCCC3)s1 | 98.5% | 108% | 106% | 100% | 98.8% | 103% | 106% | 105%
COc1cc2nc(Cc3ccc(C)cc3)[nH]c(=O)c2cc1OC | 107% | 229% | 119% | 101% | 104% | 117% | 106% | 109%
Fc1ccc(C2CC(c3cccc(Nc4ccncc4)c3)=NN2c2ccc(Cl)cc2)cc1 (centres undefined) | 80.9% | 105% | -6.55% (active) | -74% (active) | 6.6% (active) | 101% | 16.7% | 19.5%
CC(=O)N1c2ccccc2NC2=C(C(=O)N(Cc3ccccc3)C2(C)C)C1c1ccco1 (centres undefined) | 35.1% | 47.6% | -56.2% (active) | 21.7% | 15.3% | 7.52% (active) | 3.73% (active) | 14.8%
C=CCn1c(SCC(=O)Nc2ccc(C(=O)/C=C/c3cc(OC)c(OC)c(OC)c3)cc2)nnc1-c1cc(OC)c(OC)c(OC)c1 | 60.7% | 52.3% | 3.79% (active) | -9.49% (active) | 7.87% (active) | -70.9% (active) | 20.2% | 1.11% (active)
COc1ccc(/C=C/C(=O)c2ccc(OC)c(OC)c2)cc1O | 75.7% | 85.2% | 75% | 17.1% | 51.6% | 20.3% | 102% | 70.6%
CCOC(=O)Oc1c(OC)cc(C(=O)O[C@@H]2C[C@@H]3CN4CCc5c([nH]c6cc(OC)ccc56)[C@H]4C[C@@H]3[C@H](C(=O)OC)[C@H]2OC)cc1OC | 38.6% | 77.5% | 70.9% | 48.4% | 83.8% | 1.57% (active) | 68.7% | 39.8%
COc1cc2nc(-c3ccc(C(F)(F)F)cc3)cc(OCCN3CCC(O)CC3)c2cc1OC | 74.9% | 52.3% | 94.4% | 91.8% | 93.1% | 55.3% | 77.9% | 86.8%
Cc1ccc(C2CC(c3cccc(Nc4ccncc4)c3)=NN2c2ccccc2)cc1 (centres undefined) | -58.2% (active) | 81.2% | -89.5% (active) | -62.7% (active) | -92% (active) | -78% (active) | -92.2% (active) | -88.3% (active)
NC(=S)N/N=C(/c1ccccc1)c1ccccc1N | 43.7% | 104% | 90.4% | 79.2% | 39.7% | 3.36% (active) | 113% | 98.9%
CCOc1cc(CNc2ccc(N3CCOCC3)c(C(=O)O)c2)ccc1OC | 103% | 108% | 104% | 98.5% | 82.2% | 119% | 99.9% | 100%
C=C(C)[C@H]1CC/C(C)=C/CC[C@]2(C)O[C@H]2CC/C(COC(=O)[C@@H](OC(C)=O)[C@H](NC(=O)c2ccccc2)c2ccccc2)=C\[C@@H]1O | 73.6% | 97.1% | 92.3% | 105% | 81.2% | 89.6% | 96.5% | 99.6%
COc1ccc(NS(=O)(=O)c2ccc(C)cc2)c([N+](=O)[O-])c1 | 93.5% | 104% | 111% | 103% | 99.7% | 106% | 99.6% | 104%
S=c1[nH]cccc1-c1nnc2n1Nc1nc3ccc(Cl)cc3cc1CS2 | 89.5% | 96.3% | 103% | 98.8% | 86.5% | 86.6% | 106% | 104%
COc1cc(C2CC(c3cccc(Nc4ccncc4)c3)=NN2C(C)=O)cc(OC)c1OC (centres undefined) | 85.2% | 103% | 18.1% | 87.8% | 72.6% | 71.2% | 95.1% | 69.5%
O=C(Nc1sc2c(c1C(=O)O)CCCC2)c1cccc(C(F)(F)F)c1 | 73.4% | 93.1% | 86.2% | 90.6% | 63.5% | 80.2% | 101% | 89.9%
CN(C)c1ccc(-c2c(C#N)c(N)n3nc(N)c(C#N)c3c2C#N)cc1 | 59.5% | 69.1% | 97% | 112% | 99.3% | 99.3% | 83.6% | 75.4%
COc1cc(-c2cc(=O)oc3cc(O)ccc23)cc(OC)c1OC | 83.5% | 97.4% | 100% | 96% | 94% | 86.5% | 100% | 85.7%
Cc1ccc(-c2csc(/N=C3\C(=O)Nc4ccccc43)n2)cc1 | 20% | 23.6% | 12.9% | 19.4% | 6.92% (active) | 4.56% (active) | 6.25% (active) | 15.2%
Cc1nn(-c2ccccc2)c(N2CCOCC2)c1/C=N/N=c1\sc2ccccc2n1C | 51.7% | 81.5% | 92.1% | 82.7% | 68.5% | 49.6% | 106% | 81.4%
O=C(Nc1ccc2ncnc(Nc3ccc(Oc4cccc(F)c4)c(Cl)c3)c2c1)c1ccc(CNCCO)cc1 | 42.6% | 85.5% | -86.3% (active) | -74% (active) | -67.2% (active) | -46.5% (active) | -8.44% (active) | 12.9%
Clc1ccc(C2CC(c3cccc(Nc4ccncc4)c3)=NN2c2ccc(Cl)cc2)cc1 (centres undefined) | 52.2% | -80.2% (active) | -79% (active) | -67.6% (active) | -41.1% (active) | -73.2% (active) | -74% (active) | -77.3% (active)
